# CF NFkB inh: inhibitors of PAF-induced NF-kB signaling, primary screen, cell-based, GFP fluorescence, uHTS; KKLEB NF-kB-GFP reporter, GFP fluorescence overnight; inhibition, % at 5 µM; 0.86% of 360,000 active; AID 588850, 2011;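 active means at least 50% inhibition at 5 µM, scaled per plate between neutral and stimulator controls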;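 further: PAF is a Pseudomonas aeruginosa culture filtrate used as stimulus; plate controls were PAF-stimulated DMSO wells for no effect and unstimulated DMSO wells for full effect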
# Mdm2-MdmX inh: inhibitors of human Mdm2-MdmX association, primary screen, cell-based, luminescence, split luciferase, SaOS-2, uHTS; Protein Mdm4 (Homo sapiens) + E3 ubiquitin-protein ligase Mdm2 (Homo sapiens), …; SaOS-2 split-luciferase Mdm2/MdmX complementation; inhibition, % at 8 µM; 3% of 330,000 active; AID 485346, 2010;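 active means inhibition of at least 50% at 8 µM in the primary screen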
# Peg3 prom inh: Peg3 promoter-driven luciferase inhibitors, primary screen, cell-based, HeLa, luciferase luminescence. HeLa PEG-Prom luciferase reporter, overnight. inhibition, % at 20 µM. 1.7% of 360,000 active. AID 588405, 2011;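 active means inhibition of at least 50% at 20 µM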
# KKLEB tox: cytotoxicity in KKLEB CF airway cells, primary screen, cytotoxicity control for CF NF-kB inhibitor project, cell-based, uHTS, fluorescence assay plates; 0.36% of 360,000 active; activity change (cytotoxicity), % at 5 µM; KKLEB CF airway cells viability, ATPlite luminescence, overnight; active compounds read low; cells stimulated with P. aeruginosa culture filtrate;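 active means corrected activity change at or below -50% at 5 µM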
# LGR2 inh: inhibitors of bursicon-induced LGR2 CRE-luciferase signal, primary screen, cell-based, HEK293, CRE-luciferase reporter, bursicon stimulation. 0.35% of 380,000 active. inhibition, % at 9.99 µM. bursicon-stimulated, 4 h;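 active means drop in luminescence signal, shown as inhibition above about 50% in the replicate tests, limit read from the data, passing the limit was not always enough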;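 further: agonist challenge used bursicon conditioned medium at about half maximal strength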
# HSP90 refold inh: HSP90 inhibitors, primary screen, cell lysate, luminescence; Rabbit reticulocyte lysate, luciferase refolding luminescence, 3 h; inhibition, % at 5.6 µM; 0.91% of 290,000 active; AID 1789, 2009;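 active means inhibition above the screen-wide mean plus 3 SD, computed separately per campaign, cut at about 16% in these data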;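 further: 0% = DMSO wells and 100% = 60 µM geldanamycin wells; inhibitors lower the luminescence because luciferase stays unfolded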
# CF NFkB conf: inhibitors of PAF-induced NF-kB signaling, retest, confirmation, cell-based, GFP fluorescence, single concentration; 64% of 1,300 active; inhibition, % at 5 µM; KKLEB CF airway cells, overnight; shares compounds with CF NFkB inh; in the data active means inhibition above about 40%;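 further: stimulus PAF is a Pseudomonas aeruginosa filtrate and not platelet activating factor; plate controls were DMSO wells with stimulus for no effect and unstimulated DMSO wells for full effect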
# * = called active by the depositor; . = not tested or not shown; ! = not confirmed by another sample. A selection: hits, their analogues and other compounds. The true share with any hit is near 3.6%.
SMILES,CF NFkB inh,Mdm2-MdmX inh,Peg3 prom inh,KKLEB tox,LGR2 inh,HSP90 refold inh,CF NFkB conf
COc1ccc(-c2cnc3c(NC=O)cc(-c4ccccc4OC)cn23)cc1OC,65*,.,44,-34,-26,.,91*
Cc1ncc(CO)c2c1Oc1nc(-c3ccccc3F)nc(SCC(=O)N(C)c3ccccc3)c1C2,94*,30,85*,-28,.,-4,96*
CCC(=O)Nc1ccc2c(c1)OC[C@@H](C)N(C(=O)c1ccc(F)cc1)C[C@H](C)[C@@H](OC)CN(C)C2=O,.,.,.,.,0,.,.
CCOc1ccc(N(CC(=O)Nc2ccc(C)c(C)c2)S(=O)(=O)c2c(C)noc2C)cc1,14,4,22,-17,16,-1,.
CC1C(=O)N(Cc2cn(Cc3ccco3)nn2)CCS(=O)(=O)N1Cc1ccc(-c2ccc(Cl)c(Cl)c2)cc1 (stereo unspecified),65*,.,21,5,-1,.,28
Cc1noc(C)c1NC(=O)Nc1ccc2c(c1)C(=O)N([C@@H](C)CO)C[C@H](C)[C@H](CN(C)C(=O)NC(C)C)OCCCC[C@H](C)O2,.,.,.,.,8,.,.
O=C(NCc1cccnc1)/C(=C\c1ccc(-c2cccc(Cl)c2)o1)S(=O)(=O)c1ccccc1,70*,.,104*,-19,87*,7,77*
N#CSCC(=O)c1cccc2ccccc12,55*,.,32,-35,.,-3,54*
Cc1ccc(NC(=O)CSc2ncnc3ccccc23)cc1S(=O)(=O)N1CCOCC1,56*,29,19,-21,27,-2,73*
C[C@@H]1CN([C@H](C)CO)C(=O)c2cccc(NS(=O)(=O)c3cccs3)c2O[C@H]1CN(C)S(=O)(=O)c1ccccc1,.,.,.,.,3,.,.
CN(CC(=O)Nc1cccc(F)c1)C(=O)c1cc(-c2ccco2)nc2ccccc12,13,6,42,-12,-4,.,.
CCOc1ccccc1-c1cc(C(=O)N/N=C/c2cccnc2)c2ccccc2n1,1,-1,23,-5,.,.,.
C[C@@H]1CN([C@H](C)CO)C(=O)Cc2cc(NS(C)(=O)=O)ccc2O[C@H]1CN(C)CC1CCCCC1,.,.,.,.,-68,.,.
O=C(NCC[C@H]1CC[C@H](NS(=O)(=O)c2ccc(Cl)cc2)[C@H](CO)O1)c1ccccc1F,.,.,.,.,-4,.,.
COc1cccc(S(=O)(=O)N[C@@H]2C=C[C@H](CC(=O)NC3Cc4ccccc4C3)O[C@H]2CO)c1,.,.,.,.,3,.,.
Cc1noc(C)c1NC(=O)Nc1ccc2c(c1)C(=O)N(C)[C@@H]1CC[C@H](CC(=O)N(C)C)O[C@H]1CO2,.,.,.,.,1,.,.
N=C1N(c2ccccc2)C(=S)C(=Nc2ccccc2)N1c1ccccc1,67*,.,74*,-2,-68,.,81*
COc1ccc(OC)c(N(CCN2C(=O)c3ccccc3C2=O)C(=O)CCl)c1,62*,.,22,-42,14,.,99*
O=C(Nc1ccc2c(c1)OCO2)N[C@H]1C=C[C@@H](CC(=O)N2CCN(c3ccccc3)CC2)O[C@@H]1CO,.,.,.,.,-2,.,.
CS(=O)(=O)Nc1cccc(-c2cc(NC=O)c3ncc(-c4ccc(F)cc4)n3c2)c1,52*,.,41,-28,-43,.,53*
NC[C@H](Cc1ccccc1)NCCCCC1CCCCC1,2,-14,-11,3,-11,.,.
O=[N+]([O-])c1ccc(-n2nnnc2-c2ccccc2)c([N+](=O)[O-])c1,68*,.,12,-23,40,-1,-69
O=C(C[C@@H]1CC[C@@H](NC(=O)Cc2cccnc2)[C@@H](CO)O1)NCc1ccc2c(c1)OCO2,.,.,.,.,4,.,.
CC(=O)C1CCC2C3CCC4=CC(=O)CC[C@]4(C)[C@@]3(F)C(O)C[C@]12C (stereo partly specified),56*,9,12,26,1,3,-50
CCOC(=O)c1ccccc1NC(=O)COC(=O)CCCOc1ccccc1,-2,-7,13,2,-6,.,.
SMILES,CF NFkB inh,Mdm2-MdmX inh,Peg3 prom inh,KKLEB tox,LGR2 inh,HSP90 refold inh,CF NFkB conf
CC(C)(CO)CNc1ccn2nccc2n1,53*,.,-2,1,15,.,60*
Clc1ccc(OCCN2CCOCC2)cc1Cl,3,5,-34,1,.,1,.
CC(C)C[C@@H](CN1CCCC1CN1C(=S)NC[C@@H]1Cc1ccc(O)cc1)N1C[C@H](Cc2ccc(O)cc2)N(CC2CCCCCC2)C1=S (stereo partly specified),52*,.,91*,0,16,.,61*
c1ccc(N2CCN(c3nc4cc5c(cc4s3)OCCO5)CC2)cc1,8,-88,-220,2,.,-2,.
CC(C)c1nc(Cl)c(C#N)c2c1CCCC2,55*,14,-44,-4,-9,-4,77*
Cc1ccc(S(=O)(=O)N(C(=O)c2ccncc2)c2ccc(OC(=O)c3ccncc3)c3ccccc23)cc1,27,8,0,0,7,2,.
OCC1CCCN(c2ncnc3scc(-c4ccccc4)c23)C1 (stereo unspecified),50*,14,22,-28,8,0,40*
Cc1ccc(/C(=C\CN2CCCC2)c2ccccn2)cc1,51*,-18,-28,33,-4,.,15
Clc1ccc(CSc2nnc(-c3ccncc3)o2)cc1,70*,41,-14,-5,.,-2,62*
N#C[C@@H]1[C@H](c2ccccc2C2=CCCC2)[C@H](CO)N1C(=O)NC1CCCCC1,.,.,.,.,-20,.,.
Cc1noc(C)c1NC(=O)Nc1ccc2c(c1)C(=O)N([C@@H](C)CO)C[C@@H](C)[C@H](CN(C)C(=O)CCCN(C)C)OCCCC[C@H](C)O2,.,.,.,.,5,.,.

# Screening results (PubChem)
